# Screens as filed in PubChem BioAssay.
# KB-V1 MDR tox: qHTS assay for MDR1-selective chemotherapeutics: Primary screen using the drug-selected MDR subline cells KB-V1; KB-V1 MDR cells viability, CellTiter-Glo, 72 h; Potency, µM (titrated, usually from 46.1 µM), actives largely listed as cytotoxic; AID 1347076, 2019; hit rate 3.4% among 400,000; note: % is set by controls: 0 for no effect and ±100 for the full control effect; nearly all actives have a fitted effect of over 60% in size
#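 KB-V1 cells (P-gp-expressing MDR subline of KB-3-1) in phenol-red-free DMEM with 10% FBS were exposed to library compounds over a concentration series for 72 h at 37 degrees C. Viability read by CellTiter-Glo luminescence; concentration-effect curves fitted after normalization.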
# SW480 rereplic: A quantitative high throughput screen for small molecules that induce DNA re-replication in SW480 colon adenocarcinoma cells; AID 624297, 2012; Potency, µM (series often up to 46.1 µM), for inactives: at the highest dose re-replication activation, actives largely listed as activators; SW480 DNA re-replication, Hoechst DNA content imaging, 48 h; hit rate 1.8% among 340,000; note: % of control where 0% means no effect; nearly all actives have a fitted effect of over 55% in size
#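 Hoechst fluorescence of nuclei (405 nm excitation, 500-530 nm emission) measured by plate-scanning imager after 48 hr compound exposure at 37 C; re-replication scored as increased number of nuclei with elevated intensity.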
# HT1080 IDH1KD tx: qHTS for induction of synthetic lethality in tumor cells producing 2HG: qHTS for the HT-1080-IDH1KD cell line; Potency, µM (doses to about 46.1 µM), inactives show at the top dose activity, negative = toxicity, actives largely listed as cytotoxic; HT-1080 IDH1 knockdown viability, ATP luminescence, 48 h; hit rate 2% among 360,000;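 note: 0% = DMSO wells and -100% = cell-free medium wells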
#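 Cytotoxicity counter-line: IDH1KD HT-1080, 48 h, CellTiter-Glo. Curves classed by r2, magnitude and activity.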
# KB-3-1 tox: qHTS assay for MDR1-selective chemotherapeutics: Primary screen using the parental adenocarcinoma cell KB-3-1; hit rate 1.4% among 400,000; KB-3-1 viability, CellTiter-Glo ATP luminescence, 72 h; Potency, µM (highest dose often 46.1 µM), most hits filed as cytotoxic; AID 1347075, 2019; note: % is set by controls: 0 for no effect and ±100 for the full control effect; nearly all actives have a fitted effect of over 60% in size
#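 Here the drug-naive KB-3-1 line serves as comparator for MDR sub-line selectivity; cells received compound titrations, 72 h at 37 °C, then CellTiter-Glo readout.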
# HT1080-NT tox: qHTS for induction of synthetic lethality in tumor cells producing 2HG: qHTS for the HT-1080-NT fibrosarcoma cell line; HT-1080-NT fibrosarcoma viability, CellTiter-Glo ATP luminescence, 48 h; Potency, µM (titrated, usually from 46.1 µM), for the others: at the highest dose activity, negative = less viability, most hits filed as cytotoxic; hit rate 1.6% among 360,000; AID 686970, 2013;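 note: NT is the 2HG producing partner of a matched IDH1 knockdown line; 0% = DMSO-treated cells and -100% = media-only wells without cells; nearly all actives have a fitted effect of over 55% in size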
#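 Read-out is CellTiter-Glo luminescence after 10 minutes at room temperature, following 48 hours' compound treatment of HT-1080-NT cells (750 cells/well, RPMI, 5% FBS, 37 degrees C).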
# MCF10A rerep: A quantitative high throughput screen for small molecules that induce DNA re-replication in MCF 10a normal breast cells | MCF 10A DNA re-replication, Hoechst nuclear intensity, 48 h | Potency, µM (highest dose often 46.1 µM), without a hit: at the highest dose activity, positive = re-replication, hits mostly activators | hit rate 2.9% among 350,000; note: % of control where 0% means no effect; nearly all actives have a fitted effect of over 50% in size
# * hit, by the source's call; i = inactive; ? = inconclusive; . = no result given; ! = repeats disagree; [ ] = dose if it differs, or a comment. In the library only some 8% were active in any assay of this set; here they are far more common. Calls come from the whole dose curve; as a rule, active = well fitted curve in the direction sought with a large enough effect; inconclusive = small, poorly fitted or top-dose-only effect, or another doubt; inactive = no such curve, though single readings can be large; an effect the other way counts as inactive or inconclusive. Potency is the fitted concentration of half-maximal effect.
SMILES,KB-V1 MDR tox,SW480 rereplic,HT1080 IDH1KD tx,KB-3-1 tox,HT1080-NT tox,MCF10A rerep
Cc1ccc(/C=C2\C(=O)NC(=S)N(c3ccccc3F)C2=O)s1,i,?,?,?,?,5.8µM*
CCCOP(=O)(OCCC)c1nc(-c2ccccc2)oc1NCc1ccccc1,?,14.6µM*,?,i,-19.9%,?
COc1ccc(OCC(=O)N2CCN(Cc3cc(=O)n4nc(-c5ccccc5C)sc4n3)CC2)cc1,i,.,.,i,.,.
Cc1ccc2[nH]c3c(c2c1)CN(C(=O)CN1C[C@H]2C[C@@H](C1)c1cccc(=O)n1C2)CC3,i,4.11µM*,?,i,-1.6%,-58.0%
CC(=O)c1ccc(NC(=O)CSc2nc(=O)cc(N)n2-c2ccccc2)cc1,i,62.4%[1.84 µM],5.5%,i,3.5%,-20.4%
COc1ccc(-c2nc(CN3C(=O)CN=C(c4ccccc4)c4ccccc43)c(C)o2)cc1OC,i,.,.,i,.,.
Cc1cccc(-n2c(/C=C\c3cccc(Br)c3)nc3ccccc3c2=O)c1,i,.,.,i,.,.
NC(Cc1ccccc1)c1csc(Nc2ccccn2)n1 (configuration not stated),i,.,?,i,?,.
O=C(NN=Cc1ccc(N(CCCl)CCCl)cc1)c1cc(=O)[nH]c(=O)[nH]1,i,7.31µM*,-11.5%,i,-9.4%,?
O=C(NN=Cc1ccc(N(CCCl)CCCl)cc1Cl)c1cccnc1,i,?,-15.7%,i,-11.3%,18.1%
COc1ccc(Cn2c(N)c(C(=O)NCc3ccco3)c3nc4ccccc4nc32)cc1,i,2.31µM*,-23.6%,?,-19.1%,10µM*
CCOP(=O)(OCC)O/C(=C/Cl)c1ccc(Cl)cc1Cl,.,3.1%,.,.,.,11.8%
O=c1c2ccccc2nc(-c2cccs2)n1-c1ccccc1,?,-4.4%,-1.3%,i,-1.5%,19.1%
CCOC(=O)CC(SP(=S)(OC)OC)C(=O)OCC (configuration not stated),.,-5.5%,.,.,.,1.8%
CCCCn1c(O)c(C(C)=NCCc2ccccc2)c(=O)[nH]c1=O,?,-5.6%[9.22 µM],-3.8%,i,1.8%,-10.9%
N#Cc1ncc(N=Cc2ccc(N(CCCl)CCCl)cc2)s1,i,?,10.3µM*,?,?,20.6µM*
C(=NN1CCCCCC1)c1c[nH]c2ccccc12,i,1.3%,14.8%,i,10.4%,29.2%
CCc1ccc(N2C(=O)NC(=O)/C(=C/c3cccn3CCOc3ccc(C(C)CC)cc3)C2=O)cc1 (configuration not stated),i,13µM*,-1.7%,i,-2.1%,13µM*
C=CCOC(Cn1ccnc1)c1ccc(Cl)cc1Cl (configuration not stated),i,-7.6%,1.3%,i,-4.2%,?
Cc1cc(NC(=O)CCl)nn1C,20.6µM*,?,?,13µM*,?,?
COc1ccc(OC)c(NC(=O)C2C(C(=O)O)C3(Cl)C(Cl)=C(Cl)C2(Cl)C3(Cl)Cl)c1 (configuration not stated),i,-4.3%,17.7%,i,13.9%,?
CCCCc1ccc(NC(=O)c2cccn(Cc3ccc(Cl)cc3)c2=O)cc1,i,.,.,?,.,.
O=C(CC1CCCCC1)N1CCC(c2nc(-c3ccc(S(=O)(=O)N4CCCC4)cc3)no2)CC1,14.6µM*,?,2.2%,i,4.4%,?
C[C@@]12CC[C@H]3[C@@H](CCC4=CC(=O)CC[C@]43C)[C@H]1CC[C@H]2C(=O)CO,.,-2.8%[20.6 µM],.,.,.,1.2%[20.6 µM]
Nc1c(C(=O)NCc2ccco2)c2nc3ccccc3nc2n1Cc1ccccc1,i,20.6µM*,-30.0%,i,-28.6%,?
SMILES,KB-V1 MDR tox,SW480 rereplic,HT1080 IDH1KD tx,KB-3-1 tox,HT1080-NT tox,MCF10A rerep
Cn1c(=O)oc2cc(S(=O)(=O)N3CCCc4ccccc43)ccc21,i,?,8.2µM*,?,6.51µM*,2.59µM*
C/C1=C\[C@@H](C)C/C=C/[C@H]2[C@@H]3O[C@]3(C)[C@@H](C)[C@H]3[C@H](Cc4c[nH]c5ccccc45)NC(=O)[C@]32C(=O)/C=C/C(=O)[C@@H]1O,i,1.16µM*,?,i,-22.2%,0.731µM*
CCOP(=O)(OCC)c1nc(-c2ccc(Cl)cc2)oc1NCc1ccccc1,?,-16.2%,-18.0%,i,-15.3%,1.5%
CCCCn1c(O)c(C(C)=NCc2ccc3c(c2)OCO3)c(=O)[nH]c1=O,?,-0.5%,-0.9%,i,-2.5%,-2.1%
O=C(CN1CCOCC1)c1cccc2ccccc12,i,0.4%,2.3%,i,2.0%,18.3%
Cc1cccc(CN2CC=C(c3noc(CCC(=O)Nc4ccc(C)c(F)c4)n3)CC2)c1,i,.,.,i,.,.
C=C1C(C)C2C(Cc3ccccc3)NC(=O)C23OC(=O)/C=C/C(O)CCCC(C)C/C=C/C3C1O (configuration not stated),?,9.2µM*,8.2µM*,?,?,6.51µM*
NP(=O)(Oc1ccccc1Cl)Oc1ccccc1Cl,?,-24.8%,-2.6%,i,-3.1%,0.651µM*
CCn1c(O)c(C(=O)CC2NCCc3ccccc32)c(=O)n(CC)c1=S (configuration not stated),i,1.6%,-18.3%,i,-1.0%,20.6µM*
CC(=O)[C@H]1CC[C@H]2[C@@H]3CCC4=CC(=O)CC[C@]4(C)[C@H]3CC[C@]12C,5.8µM*!,-0.9%,?,13µM*!,?,-2.2%
C[C@H]1O[C@H]1P(=O)(O)O,i,?,-4.6%,i,18.1%,?
C1=C(c2c[nH]c3ccccc23)CCN(Cc2ccccc2)C1,i,13µM*,?,?,?,16.4µM*
CCCCn1nnnc1C(CCc1ccccc1)N1CCC(n2c(=O)[nH]c3ccccc32)CC1 (configuration not stated),4.11µM*,.,?,?,?,.
Cc1cc(-n2c(/C=C/c3cccs3)nc3ccccc3c2=O)ccc1Br,i,.,.,i,.,.
COc1cccc(Nc2nc(C(N)Cc3ccc(F)cc3)cs2)n1 (configuration not stated),?,.,14.6µM*,?,23.1µM*,.
